Compounds without any hit were thinned out: in the full panel of roughly 83,000, 20% have a hit.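 Negative percent growth values reflect cell death: -40 means 40% of the cells present at the start died, and -100 means all died.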 A number with no mark means an inactive call. Active and inactive are the calls of the source. Rule for the calls: active = growth percent below 10; inactive = the rest.
What was measured:
Experiment in all cases: NCI-60 one-dose screen, 48 h (100 = growth as untreated, 0 = no growth, -100 = all killed)
Conditions in all cases: 10 µM unless noted
NCI-H23 lung = test system: NCI-H23 lung
NCI-H226 lung = test system: NCI-H226 lung
NCI-H322M lung = test system: NCI-H322M lung
HOP-62 NSCLC = test system: HOP-62 NSCLC
NCI-H460 lung = test system: NCI-H460 lung
HOP-92 NSCLC = test system: HOP-92 NSCLC
NCI-H522 lung = test system: NCI-H522 lung
A549/ATCC NSCLC = test system: A549/ATCC NSCLC
786-0 renal = test system: 786-0 renal
COLO 205 colon = test system: COLO 205 colon

Structure (SMILES)	growth (NCI-H23 lung)	growth (NCI-H226 lung)	growth (NCI-H322M lung)	growth (HOP-62 NSCLC)	growth (NCI-H460 lung)	growth (HOP-92 NSCLC)	growth (NCI-H522 lung)	growth (A549/ATCC NSCLC)	growth (786-0 renal)	growth (COLO 205 colon)
COc1ccc(C(=O)c2cc(C(C)=O)c3c(C)cc(C)cn23)cc1	47.7%	44.4%	76.8%	34.5%	45.4%	46.8%	2.3% (active)	45.3%	45.4%	92.7%
C[C@@H]1[C@H]2C[C@@H](C[C@H]1NCc1nc3ccccc3n1C1CCCCCC1)C2(C)C	33%	57.2%	95.4%	88.3%	56.3%	28.9%	22.9%	71.8%	63.4%	58.7%
COC(=O)c1cc(C(=O)C(Br)Br)n2c1ccc1c3ccccc3ccc12	69%	64.2%	89.4%	56.7%	18.4%	54.3%	60.2%	40.8%	64.6%	55.3%
NC(=Nc1ccc(OCCCCCCCCn2cnnn2)cc1)c1ccccc1	10.8%	21.3%	57%	18.6%	–	82.5%	–	23.7%	34.5%	–
N#Cc1ccc(C(=O)NNC(=O)CSc2nc3sc4c(c3c(=O)n2-c2ccc(Cl)cc2)CCCC4)cc1	33.2%	54.1%	51.7%	7.62% (active)	51.8%	45.6%	61.5%	61.9%	75.5%	110%
O=C(Nc1ccc(-c2ccc3c(c2)NC(=O)/C3=C\c2ccc[nH]2)cc1)Nc1ccc(Cl)c(C(F)(F)F)c1	15.4%	65.8%	50.6%	44.1%	4.07% (active)	46.9%	-15.1% (active)	18%	48.8%	15.4%
Cc1cc(N=C(N)c2ccccc2)ccc1OCCCCCCCCn1ccnc1	-28% (active)	–	18.7%	-14.4% (active)	–	16.3%	–	15%	4.01% (active)	–
COc1ccc2[nH]c(=O)c(CSc3ccccc3Nc3nccc(-c4ccc5c(c4)OCO5)n3)cc2c1	–	76.1%	92.5%	94.1%	83.5%	90.3%	66.1%	76.3%	90.1%	–
N#Cc1cc(-c2ccc3ncnc(N4CCc5cc(F)c(Cl)cc54)c3c2)cnc1N	50.2%	59.1%	38.4%	77.5%	5.5% (active)	1.74% (active)	46%	42%	22.1%	12.2%
COc1ccc(C(=O)c2c(N)c(C#N)cn2-c2ccc([N+](=O)[O-])cc2)cc1	103%	102%	100%	83.4%	108%	102%	85.1%	103%	109%	105%
O=C(Cc1c(-c2cccc([N+](=O)[O-])c2)n(-c2ncnc3c2c(-c2ccccc2)c(-c2ccccc2)n3Cc2ccccc2)[nH]c1=O)c1ccc(Cl)c(Cl)c1	16.1%	39%	79.1%	44.9%	33.9%	-2.08% (active)	7.22% (active)	45%	63.4%	60.2%
COc1ccc2[nH]c(O)c(N=NC(=O)c3ccc4nc(-c5ccc(Cl)cc5)[nH]c4c3)c2c1	65.6%	77.5%	85.9%	48.9%	101%	73.3%	35.3%	113%	90.6%	18%
CCOc1ccccc1[C@H]1C(C(=O)c2ccc(Cl)cc2)C2(N[C@@H]1c1ccccc1)C(=O)Nc1ccccc12 (stereo partly specified)	4.22% (active)	-18.4% (active)	36.1%	32.9%	-36.3% (active)	-22.4% (active)	-3.52% (active)	57.4%	-16.4% (active)	-81.5% (active)
